Unmarked numbers belong to inactive results. Calls of active or inactive are those of the source. Cut-off read from the data, not from the text of the source, unless noted: active = inhibition above about 33%; inactive = the rest.
What was measured:
[1] = StAR promoter reporter inhibitors, counter-screen for LRH-1 inverse agonist project, cell-based, luminescence, high throughput (AID 651611; in the data active = inhibition above about 28%); conditions: StAR promoter luciferase reporter counterscreen, at 3.6 µM, hits give high values
[2] = biological target: Nuclear receptor subfamily 5 group A member 2 (Homo sapiens) (UniProt O00482); assay: LRH-1 (NR5A2) inverse agonists, retest, confirmation, cell-based, luminescence (AID 651613; in the data active = inhibition above about 42%;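 note: HEK293T cells co-transfected with LRH-1 and StAR promoter luciferase reporter; 0% = vehicle wells and 100% = parental cells lacking receptor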); conditions: cell-based LRH-1 luciferase reporter, inverse agonism; at 3.6 µM; hits give high values
[3] = biological target: Steroidogenic factor 1 (Homo sapiens) (UniProt Q13285); assay: SF1 (NR5A1) inverse agonists, counter-screen for LRH-1 inverse agonist project, cell-based, luminescence, high throughput (AID 651614; in the data active = inhibition above about 44%;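 note: cells cotransfected with StAR promoter reporter and SF1 expression vector; 0% = vehicle on cells with receptor and 100% = vehicle on cells lacking receptor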); conditions: cell-based SF1 luciferase reporter, at 3.6 µM, hits give high values
[4] = VP16 transactivation reporter inhibitors, counter-screen for LRH-1 inverse agonist project, cell-based, luminescence, high throughput (AID 651615); conditions: Gal4-VP16 luciferase reporter cells, at 3.6 µM, hits give high values

Sequence of Nuclear receptor subfamily 5 group A member 2 (Homo sapiens) (O00482 whole entry, looked up): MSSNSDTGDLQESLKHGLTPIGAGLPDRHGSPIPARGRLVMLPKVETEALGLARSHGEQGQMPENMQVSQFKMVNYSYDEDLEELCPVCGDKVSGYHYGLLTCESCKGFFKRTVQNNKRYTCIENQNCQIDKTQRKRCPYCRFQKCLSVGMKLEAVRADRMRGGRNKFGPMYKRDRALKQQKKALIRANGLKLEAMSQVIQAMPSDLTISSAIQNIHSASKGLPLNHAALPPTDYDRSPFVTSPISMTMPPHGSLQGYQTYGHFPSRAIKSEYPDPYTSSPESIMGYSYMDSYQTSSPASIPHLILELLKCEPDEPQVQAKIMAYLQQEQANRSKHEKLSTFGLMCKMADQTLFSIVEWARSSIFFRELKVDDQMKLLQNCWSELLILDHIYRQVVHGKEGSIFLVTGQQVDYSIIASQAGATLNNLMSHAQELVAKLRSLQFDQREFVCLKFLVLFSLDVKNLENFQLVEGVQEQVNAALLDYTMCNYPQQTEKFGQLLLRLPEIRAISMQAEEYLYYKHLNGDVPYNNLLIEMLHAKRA
Sequence of Steroidogenic factor 1 (Homo sapiens) (Q13285 whole entry, looked up, the tested form may be a part): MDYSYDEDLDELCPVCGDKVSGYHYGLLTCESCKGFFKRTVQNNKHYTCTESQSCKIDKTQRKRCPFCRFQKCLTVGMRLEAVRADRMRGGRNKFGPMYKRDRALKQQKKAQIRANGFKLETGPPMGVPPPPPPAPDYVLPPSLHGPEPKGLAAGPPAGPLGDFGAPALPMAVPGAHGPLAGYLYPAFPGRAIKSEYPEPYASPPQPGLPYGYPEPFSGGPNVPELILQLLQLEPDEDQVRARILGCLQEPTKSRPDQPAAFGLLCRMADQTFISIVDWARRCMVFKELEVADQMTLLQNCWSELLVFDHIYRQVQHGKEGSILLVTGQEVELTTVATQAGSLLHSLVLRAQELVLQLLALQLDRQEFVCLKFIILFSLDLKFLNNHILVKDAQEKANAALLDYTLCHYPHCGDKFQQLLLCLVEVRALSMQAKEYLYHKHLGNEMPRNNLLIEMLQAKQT

| Compound | inhibition [1] | inhibition [2] | inhibition [3] | inhibition [4] |
| --- | --- | --- | --- | --- |
| CC(=NNC(=S)N1CCN(c2ccccn2)CC1)c1nccs1 | 82.9% (active) | 91.2% (active) | 79.4% (active) | 44.3% (active) |
| CCOc1cc2c(cc1OCC)C(c1ccc(OC)cc1)N(c1ccccc1)C(=O)C2 (stereo unspecified) | -4.63% | 3.16% | -5% | -4.52% |
| Cc1cc(NCCCCCCCNc2cc(C)nc3cc([N+](=O)[O-])ccc23)c2ccc([N+](=O)[O-])cc2n1 | -0.67% | 26.2% | 40.3% | 39.7% (active) |
| O=C(Nc1ccc2[nH]c(=O)[nH]c2c1)c1ccc([N+](=O)[O-])o1 | 7.96% | 65.1% (active) | 65.8% (active) | -11.8% |
| N#Cc1c(N)c(C#N)c(-c2ccc(O)cc2)c2c1CCCC2 | 6.6% | 57.8% (active) | 53.8% (active) | 9.21% |
| CN(C)S(=O)(=O)c1ccc(C(=O)NCc2ccc3[nH]c4c(c3c2)CCCC4)cc1 | 24.6% | 39.3% | 54.4% (active) | -9.28% |
| CCC(C)(C)n1nnnc1CN1CCC(O)(c2cccc(C(F)(F)F)c2)CC1 | 8.87% | 41.6% (active) | 57.2% (active) | -2.12% |
| CC(=O)c1ccc(NC(=O)COc2ccccc2C(=O)Nc2ccccc2)cc1 | 5.25% | 54.9% (active) | 45.9% (active) | -21.9% |
| CSc1ccc(CNc2cccc3ccccc23)cc1 | 3.79% | 35.3% | 24.7% | -39.8% |
| O=C(NCCN1CCOCC1)c1ccc2c(c1)N(Cc1ccccc1F)C(=O)CS2 | 11.1% | 42.4% (active) | 36.2% | -9.87% |
| COC(=O)CNc1nc(-c2cccnc2)nc2ccccc12 | 16.8% | 44.6% (active) | 42.2% | -0.85% |
| O=C(CN1C(=O)CCC1=O)Nc1ccc(Br)cc1 | 15.1% | 60.2% (active) | 52.2% (active) | -3.7% |
| CCNc1cc(N2CCCC2)ccc1[N+](=O)[O-] | 10.6% | 40.2% | 44% (active) | -8.79% |
| Cc1ccc(/C=C2\SC(=S)N(c3c(C)n(C)n(-c4ccccc4)c3=O)C2=O)cc1 | 9.85% | 55.7% (active) | 45.5% (active) | -2.06% |
| COc1cc2c(cc1OC)CN(C(=O)Cn1ccccc1=O)CC2 | 16.3% | 56.6% (active) | 57.1% (active) | 6.2% |
| COC(=O)c1ccc(NC(=O)CN2CCC(NC(=O)c3ccccc3F)CC2)cc1 | 23.6% | 52.3% (active) | 44.1% (active) | -4.8% |
| Cc1ccc2cccc(OCC(=O)NCCC3=CCCCC3)c2n1 | 8.76% | 61.1% (active) | 58.1% (active) | -3.55% |
| COc1cccc(NC(=O)N(C)C[C@H]2Oc3cc(C#Cc4ccncc4)ccc3S(=O)(=O)N([C@H](C)CO)C[C@H]2C)c1 | 28% (active) | 50.6% (active) | 44.8% (active) | -37% |
| COc1ccc(NC(=O)c2cc(-c3cc(F)ccc3OC)n[nH]2)cc1OC | 28.8% (active) | 43.6% (active) | 49.4% (active) | 52% (active) |
| CCCc1nnc(SCC(=O)Nc2ccc(OC)cc2)o1 | 5.23% | 42.6% (active) | 45% (active) | -8.5% |
| Cn1nnnc1Sc1ncnc2scc(-c3ccc(-c4ccccc4)cc3)c12 | 19.4% | 33.6% | 39.4% | -20.2% |
| O=C(COC(=O)c1ccccn1)Nc1cccnc1Cl | 3.58% | 40.5% | 39.4% | -6.21% |
| CCCOc1ccc2oc(=O)c3c(c2c1)CCCN3C(=O)CN1CCN(c2ncccn2)CC1 | 6.16% | 53.4% (active) | 55.7% (active) | -7.99% |
| CCCOc1ccc(Cn2cnc3ccccc32)cc1 | 5.08% | 54.6% (active) | 52.4% (active) | 27.3% |

Reference: PubChem BioAssay
